What all share (test): yeast three-hybrid, YBZ-1, SC-Leu-His + 0.5 mM 3-AT, 4 days
Details in all cases: tags: N-Gal4 AD-HA kept; label: inside an RPR1-promoter hybrid RNA with tandem MS2 sites; ssRNA

One experiment has as its target PUM1 PUF domain R7-AVR (Homo sapiens, UniProt Q14671 828-1176, S1079A;N1080V;E1083R). A digest of the protocol: (§1)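 Each repeat of the Pumilio-1 PUF domain was randomized at its three base-contacting residues, and these libraries were co-expressed from a centromeric plasmid with matching RNA elements in strain YBZ-1. After four days on SC-Leu (input) or SC-Leu-His + 0.5 mM 3-AT (selection), the repeat regions were PCR-amplified and Illumina-sequenced. The interaction score compares variant frequency between input and selection as a log change, computed in log2 with a pseudocount of 1 for absent variants.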

The target in a further experiment is PUM1 PUF domain R7-KRE (Homo sapiens, UniProt Q14671 828-1176, S1079K;N1080R). A digest of the protocol: as §1
The next experiment concerns the target PUM1 PUF domain R7-GPK (Homo sapiens, UniProt Q14671 828-1176, S1079G;N1080P;E1083K). The procedure, abridged:
as §1

The next experiment has as its target PUM1 PUF domain R5-YRR (Homo sapiens, UniProt Q14671 828-1176, C1007Y;Q1011R). A digest of the protocol: as §1
Another experiment addresses PUM1 PUF domain R5-KFC (Homo sapiens, UniProt Q14671 828-1176, C1007K;R1008F;Q1011C). A digest of the protocol: as §1
For a further experiment, the target named is PUM1 PUF domain R5-RRE (Homo sapiens, UniProt Q14671 828-1176, C1007R;Q1011E). The procedure, abridged: as §1
The next experiment concerns the target T1, PUM1 PUF domain R6-MWR (Homo sapiens, UniProt Q14671 828-1176, N1043M;Y1044W;Q1047R).
T1 sequence: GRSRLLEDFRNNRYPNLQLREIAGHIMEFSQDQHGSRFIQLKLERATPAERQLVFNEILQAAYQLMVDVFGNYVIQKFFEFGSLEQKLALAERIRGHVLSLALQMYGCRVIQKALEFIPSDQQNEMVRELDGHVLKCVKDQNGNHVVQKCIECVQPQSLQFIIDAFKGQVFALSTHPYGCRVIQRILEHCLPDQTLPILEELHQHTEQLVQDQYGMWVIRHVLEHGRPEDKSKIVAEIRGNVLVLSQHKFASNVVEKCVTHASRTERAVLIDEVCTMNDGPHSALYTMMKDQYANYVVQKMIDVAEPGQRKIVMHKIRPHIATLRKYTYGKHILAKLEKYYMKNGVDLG
The procedure, abridged: as §1

Another experiment has as its target PUM1 PUF domain R5-RYL (Homo sapiens, UniProt Q14671 828-1176, C1007R;R1008Y;Q1011L). A digest of the protocol:
as §1

The next experiment addresses PUM1 PUF domain R3-FFG (Homo sapiens, UniProt Q14671 828-1176, C935F;R936F;Q939G). A digest of the protocol:
as §1

The next experiment concerns the target PUM1 PUF domain R3-LWV (Homo sapiens, UniProt Q14671 828-1176, C935L;R936W;Q939V). The procedure, abridged:
as §1

The next experiment addresses PUM1 PUF domain R3-RRL (Homo sapiens, UniProt Q14671 828-1176, C935R;Q939L). The procedure, abridged:
as §1

Another experiment addresses PUM1 PUF domain R8-RWA (Homo sapiens, UniProt Q14671 828-1176, N1122R;Y1123W;Q1126A). A digest of the protocol:
as §1

The next experiment addresses PUM1 PUF domain R8-KYR (Homo sapiens, UniProt Q14671 828-1176, N1122K;Q1126R). A digest of the protocol:
as §1

The target of another experiment is T2, PUM1 PUF domain R6-TWQ (Homo sapiens, UniProt Q14671 828-1176, N1043T;Y1044W).
T2 sequence: T1 sequence with M216T, R220Q
A digest of the protocol:
as §1

The target in the next experiment is T3, PUM1 PUF domain R6-IYC (Homo sapiens, UniProt Q14671 828-1176, N1043I;Q1047C).
T3 sequence: T1 sequence with M216I, W217Y, R220C
A digest of the protocol: as §1

The next experiment deals with PUM1 PUF domain R4-RVY (Homo sapiens, UniProt Q14671 828-1176, N971R;H972V;Q975Y). The procedure, abridged:
as §1

For another experiment, the target named is PUM1 PUF domain R5-FRN (Homo sapiens, UniProt Q14671 828-1176, C1007F;Q1011N). A digest of the protocol: as §1
Another experiment deals with PUM1 PUF domain R3-APS (Homo sapiens, UniProt Q14671 828-1176, C935A;R936P;Q939S). The procedure, abridged:
as §1

For another experiment, the target named is PUM1 PUF domain R3-DWE (Homo sapiens, UniProt Q14671 828-1176, C935D;R936W;Q939E). A digest of the protocol: as §1
For a further experiment, the target named is PUM1 PUF domain R5-KFW (Homo sapiens, UniProt Q14671 828-1176, C1007K;R1008F;Q1011W). A digest of the protocol:
as §1

Changes are numbered by the printed parent chain.

PUM1 PUF domain R5-RRE, sequence (Q14671 828-1176 C1007R/Q1011E): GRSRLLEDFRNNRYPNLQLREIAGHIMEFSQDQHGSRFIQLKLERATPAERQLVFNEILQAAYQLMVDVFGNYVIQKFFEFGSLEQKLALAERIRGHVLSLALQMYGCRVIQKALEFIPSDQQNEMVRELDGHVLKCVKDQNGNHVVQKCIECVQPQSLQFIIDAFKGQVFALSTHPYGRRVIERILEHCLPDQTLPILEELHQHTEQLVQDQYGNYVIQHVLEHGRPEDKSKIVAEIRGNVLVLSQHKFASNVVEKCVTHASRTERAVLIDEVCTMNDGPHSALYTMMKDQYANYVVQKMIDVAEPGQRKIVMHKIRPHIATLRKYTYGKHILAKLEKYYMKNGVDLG

As to “GGCUAGAACUAGUGGAUCCCCCGGCGCCCGGCGGCUCGAGCCCGGGUAAGUUUAAAUAGUCUGCAUGCCGCCGGGCGCCAUGCCUGCAGGUCGACUCUAGAAAACAUG”, the binding signal with PUM1 PUF domain R7-AVR is 3.46 log2 enrichment (interaction score); in the experiment with PUM1 PUF domain R7-KRE, 3.62 log2 enrichment (interaction score); with PUM1 PUF domain R7-GPK it was 3.11 log2 enrichment (interaction score).

For the sequence “GGCUAGAACUAGUGGAUCCCCCGGCGCCCGGCGGCUCGAGCCCGGGUAAGUGUUAAUAGUCUGCAUGCCGCCGGGCGCCAUGCCUGCAGGUCGACUCUAGAAAACAUG”, the binding signal is 1.61 log2 enrichment (interaction score) in the experiment with PUM1 PUF domain R5-YRR, 5.65 log2 enrichment (interaction score) in the experiment with PUM1 PUF domain R5-KFC and 5.72 log2 enrichment (interaction score) with PUM1 PUF domain R5-RRE.

“GGCUAGAACUAGUGGAUCCCCCGGCGCCCGGCGGCUCGAGCCCGGGUAAGUGCAAAUAGUCUGCAUGCCGCCGGGCGCCAUGCCUGCAGGUCGACUCUAGAAAACAUG”: the binding signal with PUM1 PUF domain R6-MWR is 2.97 log2 enrichment (interaction score).

Take “GGCUAGAACUAGUGGAUCCCCCGGCGCCCGGCGGCUCGAGCCCGGGUAAGUGUGAAUAGUCUGCAUGCCGCCGGGCGCCAUGCCUGCAGGUCGACUCUAGAAAACAUG”: the binding signal with PUM1 PUF domain R5-RYL was 3.39 log2 enrichment (interaction score); in the experiment with PUM1 PUF domain R5-RRE it was 2.27 log2 enrichment (interaction score).

Consider “GGCUAGAACUAGUGGAUCCCCCGGCGCCCGGCGGCUCGAGCCCGGGUAAGUGUAAGUAGUCUGCAUGCCGCCGGGCGCCAUGCCUGCAGGUCGACUCUAGAAAACAUG”, for which the figures for the binding signal in the experiment with PUM1 PUF domain R3-FFG and with PUM1 PUF domain R3-LWV were 7.59 log2 enrichment (interaction score) and 4 log2 enrichment (interaction score), respectively.

With “GGCUAGAACUAGUGGAUCCCCCGGCGCCCGGCGGCUCGAGCCCGGGUAAGUGUAAUUAGUCUGCAUGCCGCCGGGCGCCAUGCCUGCAGGUCGACUCUAGAAAACAUG”, the binding signal with PUM1 PUF domain R3-RRL was 3.07 log2 enrichment (interaction score); with PUM1 PUF domain R3-FFG it was 3.8 log2 enrichment (interaction score); with PUM1 PUF domain R3-LWV it was 3.36 log2 enrichment (interaction score).

As to “GGCUAGAACUAGUGGAUCCCCCGGCGCCCGGCGGCUCGAGCCCGGGUAAGCGUAAAUAGUCUGCAUGCCGCCGGGCGCCAUGCCUGCAGGUCGACUCUAGAAAACAUG”, the binding signal was 4.94 log2 enrichment (interaction score) with PUM1 PUF domain R8-RWA and 6.62 log2 enrichment (interaction score) with PUM1 PUF domain R8-KYR.

For the sequence “GGCUAGAACUAGUGGAUCCCCCGGCGCCCGGCGGCUCGAGCCCGGGUAAGUGAAAAUAGUCUGCAUGCCGCCGGGCGCCAUGCCUGCAGGUCGACUCUAGAAAACAUG”, the binding signal with PUM1 PUF domain R6-MWR is 3.34 log2 enrichment (interaction score); with PUM1 PUF domain R6-TWQ, 2.43 log2 enrichment (interaction score).

For the sequence “GGCUAGAACUAGUGGAUCCCCCGGCGCCCGGCGGCUCGAGCCCGGGUAAGUCUAAAUAGUCUGCAUGCCGCCGGGCGCCAUGCCUGCAGGUCGACUCUAGAAAACAUG”, in the experiment with PUM1 PUF domain R7-KRE, the binding signal is 4.01 log2 enrichment (interaction score).

On to “GGCUAGAACUAGUGGAUCCCCCGGCGCCCGGCGGCUCGAGCCCGGGUAAGUGUAAAUAGUCUGCAUGCCGCCGGGCGCCAUGCCUGCAGGUCGACUCUAGAAAACAUG”, for which the binding signal with PUM1 PUF domain R6-IYC is 3.57 log2 enrichment (interaction score); in the experiment with PUM1 PUF domain R4-RVY, 5.94 log2 enrichment (interaction score); with PUM1 PUF domain R8-RWA it was 4.01 log2 enrichment (interaction score); with PUM1 PUF domain R5-FRN it was 1.74 log2 enrichment (interaction score); in the experiment with PUM1 PUF domain R5-YRR, 1.76 log2 enrichment (interaction score); in the experiment with PUM1 PUF domain R3-APS it was 3.64 log2 enrichment (interaction score). Also, the binding signal with PUM1 PUF domain R5-KFC was 5.41 log2 enrichment (interaction score); in the experiment with PUM1 PUF domain R6-MWR it was 7.74 log2 enrichment (interaction score); in the experiment with PUM1 PUF domain R3-DWE, 2.3 log2 enrichment (interaction score); with PUM1 PUF domain R5-RRE it was 1.27 log2 enrichment (interaction score); in the experiment with PUM1 PUF domain R5-KFW it was 3.83 log2 enrichment (interaction score); with PUM1 PUF domain R3-FFG, 3.38 log2 enrichment (interaction score). Besides, the binding signal with PUM1 PUF domain R3-LWV was 3.07 log2 enrichment (interaction score).

As to “GGCUAGAACUAGUGGAUCCCCCGGCGCCCGGCGGCUCGAGCCCGGGUAAGUGUCAAUAGUCUGCAUGCCGCCGGGCGCCAUGCCUGCAGGUCGACUCUAGAAAACAUG”, the binding signal with PUM1 PUF domain R5-FRN is 2.94 log2 enrichment (interaction score); in the experiment with PUM1 PUF domain R5-YRR, 3.31 log2 enrichment (interaction score); with PUM1 PUF domain R5-RYL it was 2.69 log2 enrichment (interaction score); in the experiment with PUM1 PUF domain R5-KFC it was 3.89 log2 enrichment (interaction score); in the experiment with PUM1 PUF domain R5-RRE, 4.96 log2 enrichment (interaction score); with PUM1 PUF domain R5-KFW, 4.73 log2 enrichment (interaction score).
